Screening data (PubChem)
Wnt bcat act = activates Wnt/beta-catenin signaling in a reporter cell assay. activator, plate reader. activation, % at 9.35 µM. actives 1.2% (n = 300,000); in the data active = activation above about 30%, passing the limit was not always enough;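 also: 0% = neutral control wells and 100% = positive control wells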
Env fusion inh = inhibitors of HIV Env-mediated cell fusion. HeLa-JRFL Env/CEM21 cell fusion, luciferase. inhibition, % at 12.3 µM. actives 1.1% (n = 360,000). AID 651610;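 active = mean replicate inhibition score of at least 50 and every replicate individually at or above 50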;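 also: 0% = plate neutral controls and 100% = maraviroc near 300 nM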
CFTR F508del cor = correctors of CFTR F508del function in bronchial epithelial cells | activity (quench increase), % at 7.58 µM | actives 0.36% (n = 350,000) | CFBE cells, YFP halide quenching; stimulated with forskolin plus potentiator P3; % fluorescence drop versus neutral controls | AID 720511;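 active = mean added fluorescence quench of at least 8% versus neutral control, with both replicates also reaching 8%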;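 also: cells transiently co-express mutant CFTR-F508del with the halide-sensitive YFP; corrector assay measuring rescue of mutant channel to the surface after 24 h compound exposure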
MITF act = MITF TRPM1 promoter activation in melanoma cells; actives 0.75% (n = 300,000); activation, % at 12.5 µM; SK-MEL-5 TRPM1-promoter luciferase, 24 h; % of positive control, neutral wells = 0; AID 588334;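 active = mean activation of at least 80% with every replicate also reaching 80%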;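 also: 0% = neutral control wells and 100% = parthenolide positive control wells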
INS-1E GSIS act = GLuc luminescence reporter in INS-1E cells, primary screen for activators of glucose-dependent secretion of insulin | AID 743287 | actives 0.61% (n = 370,000) | activation, % at 16.6 µM | INS-1E GLuc reporter insulin secretion, 2-3 h;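 active = lowest replicate activation of at least 40%, so every replicate reaches that level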;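 also: 0% = median of neutral control wells and 100% = median of IBMX positive control wells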
Active calls of the source: *; u = inconclusive; x = no result given; [ ] = dose if it differs, or a comment. Shown are actives, neighbours in structure and some others; about 2.7% of the full set was active somewhere.

SMILES	Wnt bcat act	Env fusion inh	CFTR F508del cor	MITF act	INS-1E GSIS act
COc1ccc(NC(=O)CC2C(=O)N(C)C(=S)N2Cc2ccc3c(c2)OCO3)cc1 (stereo not given)	35.4*	-21.2	x	2.9	-8.9
CCOCCCNC(=O)C(c1ccc(Cl)cc1)N1CCC2(CC1)OCCO2 (stereo not given)	60.5*	-81.6	x	3.6	x
C[C@@H]1CCCCO[C@@H](CN(C)C(=O)c2ccccc2)[C@H](C)CN([C@@H](C)CO)C(=O)c2cc(NC(=O)Nc3ccccc3)ccc2O1	x	-1.8[16.7 µM]	1.1	x	8.3
CCCCN(CCCC)Cc1ccc(C(=O)NN)o1	54.8*	3.3	-2.6	2.4	-1.2
CC(=O)c1cccc(NC(=S)NC(=O)C(C)C)c1	36.5*	-6.0	x	2.0	x
CCN(CC)C(=O)Cn1cc(C(=O)C(=O)NCCCN2CCOCC2)c2ccccc21	2.4	11.1	-1.0	6.6	14.6
Cc1ccc(NC(=O)c2ccc(OC(=O)CCN3C(=O)c4ccccc4C3=O)cc2)cc1	45.8*	-113.3	x	49.2	x
Cc1cc(C)nc(Nc2nc3ccccc3s2)n1	15.8	-36.2	1.3	13.1	13.1
O=C(C[C@@H]1CC[C@H](NC(=O)c2ccncc2)[C@@H](CO)O1)NCC1CC1	x	-5.2[16.7 µM]	0.9	x	9.5
O=C(C1=C[C@@H](c2ccc(C(F)(F)F)cc2)C[C@@H](OCc2ccc(CO)cc2)O1)N1CCCCCCC1	x	-0.3[16.7 µM]	3.2	x	x
CCOc1ccc(Nc2cc3n(c(=O)n2)CCc2cc(OC)c(OC)cc2-3)cc1	-0.9	35.3	3.1	36.9	31.9
C[C@H](CO)N1C[C@H](C)[C@H](CN(C)S(=O)(=O)c2ccc(F)cc2)Oc2cc(Br)ccc2S1(=O)=O	x	77.2*[16.7 µM]	x	x	-23.7
CCOc1ccc(-c2nnc(-c3ccccc3)n2-c2ccccc2)cc1	59.4*	-77.2	x	x	x
N#C/C(=N\Nc1ccccc1F)C(=N)N1CCCCC1	28.2	-218.5	x	85.2*	x
CC[C@H]1C/C=C\C[C@H](c2ccc(F)cc2)NC(=O)CCC(=O)N1	x	x	x	x	24.7
Cc1ccn2c(C(=O)c3ccc(Cl)cc3)cnc2c1	42.9*	-234.2	x	u	x
C[C@@H]1CN([C@@H](C)CO)C(=O)c2cc(NC(=O)c3ccncc3)ccc2O[C@@H]1CN(C)Cc1ccc(Oc2ccccc2)cc1	x	-3.5[16.7 µM]	-0.6	x	-6.6
O=C(c1cccnc1)N1C[C@@H]2[C@H](c3ccccc31)[C@@H](CO)N2C(=O)Nc1ccccc1F	x	x	-1.3	x	-6.1
O=C(Oc1c(CN2CCOCC2)cc(Cl)c2cccnc12)c1cccs1	47.1*	15.2	6.2	-70.6	-13.1
COc1ccc(-c2csc(N(C)C(=O)c3cccs3)n2)cc1	38.1*	-63.8	0.0	96.6*	1.6
CCN(CC(=O)Nc1ccc(NC(C)=O)cc1)C(=O)c1ccc(N2CCC(C)CC2)c([N+](=O)[O-])c1	-0.9	x	41.0*	4.7	-45.5
COc1ccc2c3c([nH]c2c1)[C@H](CO)N(C(=O)c1ccc(F)cc1)CC31CN(Cc2cccnc2)C1	x	x	-2.1	x	17.8
Cc1ccc(S(=O)(=O)N(C)C[C@@H]2OCCCC[C@@H](C)Oc3ccc(NC(=O)Nc4ccccc4)cc3C(=O)N([C@@H](C)CO)C[C@@H]2C)cc1	x	2.9[16.7 µM]	-0.8	x	11.0
C[C@@H]1CN([C@H](C)CO)C(=O)c2c(c3ccccc3n2C)-c2ccccc2CO[C@@H]1CN(C)C(=O)c1ccncc1	x	-3.7[16.7 µM]	-1.0	x	5.6
CC[N+](C)(CC)CCC/C(=N/O)C(O)(c1ccccc1)c1ccccc1	33.1*	5.9	-1.3	x	0.4
COc1ccc(-c2ccc3c(c2)[C@H]2[C@H](CCN2S(=O)(=O)c2ccccc2C)[C@H](CO)N3C)cc1	x	x	0.9	x	5.9
COc1ccc2c3c(n(C)c2c1)[C@@H](CO)N(C(C)=O)CC31CN(C(=O)c2ccccc2)C1	x	x	x	x	17.4
COc1ccccc1C(=O)N1CCN(C(=O)c2oc3ccc(C)cc3c2C)CC1	-1.9	65.9*	-1.0	9.5	-21.6
COc1ccc(-c2cc3nc(NCc4ccc(N(C)C)cc4)n(C)c(=O)c3s2)cc1OC	1.6	2.0	-4.4	x	5.5
